Experimental data taken from PubChem BioAssay (NCATS).
Inconclusive results are not listed. Active and inactive are the calls of the source. Calls follow the shape of the dose curve; as a rule, active = well fitted inhibition curve with a large enough effect; inconclusive = small, poorly fitted or top-dose-only effect; inactive = flat fitted curve, though single readings scatter.

Key:
Test in all cases: qHTS profiling for inhibitors of Plasmodium falciparum proliferation (AID 504749); also: nearly all actives have a fitted effect of over 60% in size
Details in all cases: P. falciparum in erythrocytes, SYBR Green DNA, 72 h; series mostly up to 28.7 µM
CP266 = tested on: CP266
In short: (§1)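 Readout was DNA-dye fluorescence from lysed cultures, ex 485/em 535 nm. Parasitized red cells had grown 72 h with compound; data scaled between 0.29 uM artemisinin and DMSO wells and corrected using vehicle-only plates.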

CP268 = tested on: CP268
In short: as §1

CP269 = tested on: CP269
In short: as §1

CP286 = tested on: CP286
In short: as §1

CP291 = tested on: CP291
In short: as §1

CP297 = tested on: CP297
In short: as §1

CP305 = tested on: CP305
In short: as §1

CP315 = tested on: CP315
In short: as §1

CP325 = tested on: CP325
In short: as §1

CP329 = tested on: CP329
In short: as §1

CP335 = tested on: CP335
In short: as §1

DFO2036 = tested on: DFO2036
In short: as §1

DIV14 = tested on: DIV14
In short: as §1

DIV17 = tested on: DIV17
In short: as §1

DIV30 = tested on: DIV30
In short: as §1

Dd2 = tested on: Dd2
In short: as §1

ECU = tested on: ECU
In short: as §1

FAB9 = tested on: FAB9
In short: as §1

GB4 = tested on: GB4
In short: as §1

HB3 = tested on: HB3
In short: as §1

ICS = tested on: ICS
In short: as §1

JCK = tested on: JCK
In short: as §1

N140 = tested on: N140
In short: as §1

P93_24 = tested on: P93_24
In short: as §1

P94_40 = tested on: P94_40
In short: as §1

PAD = tested on: PAD
In short: as §1

PC15 = tested on: PC15
In short: as §1

PC26 = tested on: PC26
In short: as §1

PC49 = tested on: PC49
In short: as §1

SC27B = tested on: SC27B
In short: as §1

TAB109 = tested on: TAB109
In short: as §1

TAB113 = tested on: TAB113
In short: as §1

TAB165 = tested on: TAB165
In short: as §1

W2 = tested on: W2
In short: as §1

Measured: Potency

CC(O)C(N)C(=O)O (centres undefined)
inactive: all assays above
